{
  "source": "PubChem BioAssay (Tox21)",
  "key": {"[1]": {"target": "Cytochrome P450 2D6 (Homo sapiens) (UniProt P10635)", "sequence (P10635 whole entry, looked up)": "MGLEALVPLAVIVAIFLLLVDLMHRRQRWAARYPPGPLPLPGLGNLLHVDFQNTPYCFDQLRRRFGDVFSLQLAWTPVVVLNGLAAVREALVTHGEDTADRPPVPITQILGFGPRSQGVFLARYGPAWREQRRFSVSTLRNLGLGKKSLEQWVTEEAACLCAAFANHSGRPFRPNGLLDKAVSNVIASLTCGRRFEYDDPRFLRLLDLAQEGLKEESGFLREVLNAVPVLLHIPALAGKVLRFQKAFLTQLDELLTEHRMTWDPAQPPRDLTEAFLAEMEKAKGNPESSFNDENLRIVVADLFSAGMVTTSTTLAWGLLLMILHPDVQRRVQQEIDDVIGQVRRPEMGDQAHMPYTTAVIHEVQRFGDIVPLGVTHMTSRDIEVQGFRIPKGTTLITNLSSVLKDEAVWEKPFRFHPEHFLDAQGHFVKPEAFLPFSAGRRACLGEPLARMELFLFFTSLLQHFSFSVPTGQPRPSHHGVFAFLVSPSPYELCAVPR", "assay": "Cytochrome P450 Family 2 Subfamily D Member 6 (CYP2D6) small molecule antagonists: luciferase reporter qHTS assay (AID 1671196); note: nearly all actives have a fitted effect of over 50% in size; note: potency is the fitted concentration of half-maximal effect", "in_short": "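Cell-free P450-Glo system: CYP2D6 with proluciferin substrate was pre-incubated with compound for 10 min, then reacted with NADPH regeneration for 1 h at room temperature. Luciferin product was detected after 20 min, and data were reported as relative luminescence units.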"}, "[2]": {"target": "Cytochrome P450 2C19 (Homo sapiens) (UniProt P33261)", "sequence (P33261 whole entry, looked up)": "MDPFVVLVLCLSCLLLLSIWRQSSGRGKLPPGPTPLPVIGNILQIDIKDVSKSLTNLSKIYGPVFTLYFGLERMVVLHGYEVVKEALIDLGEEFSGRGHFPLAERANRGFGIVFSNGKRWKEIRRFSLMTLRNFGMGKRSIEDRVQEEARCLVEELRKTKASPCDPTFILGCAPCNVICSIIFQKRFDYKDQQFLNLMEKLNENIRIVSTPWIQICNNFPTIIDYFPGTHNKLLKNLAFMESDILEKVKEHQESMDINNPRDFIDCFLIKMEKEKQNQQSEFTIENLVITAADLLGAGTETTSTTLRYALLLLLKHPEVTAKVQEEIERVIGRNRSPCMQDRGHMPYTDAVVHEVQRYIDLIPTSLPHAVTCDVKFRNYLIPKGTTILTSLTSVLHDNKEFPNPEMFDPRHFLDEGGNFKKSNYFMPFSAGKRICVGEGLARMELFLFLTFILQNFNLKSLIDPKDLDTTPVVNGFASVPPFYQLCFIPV", "assay": "Cytochrome P450 Family 2 Subfamily C Member 19 (CYP2C19) small molecule antagonists: luciferase reporter qHTS assay (AID 1671197); note: nearly all actives have a fitted effect of over 65% in size; note: potency is the fitted concentration of half-maximal effect", "in_short": "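Luminescent readout of CYP2C19 activity: luciferin product detected 20 min after adding detection reagent. Before that, compound and enzyme-substrate mix preincubated 10 min at room temperature; NADPH-regenerating system started a 1 h, 37C reaction. Ketoconazole as positive control.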"}, "[3]": {"target": "Cytochrome P450 2C9 (Homo sapiens) (UniProt P11712)", "sequence (P11712 whole entry, looked up)": "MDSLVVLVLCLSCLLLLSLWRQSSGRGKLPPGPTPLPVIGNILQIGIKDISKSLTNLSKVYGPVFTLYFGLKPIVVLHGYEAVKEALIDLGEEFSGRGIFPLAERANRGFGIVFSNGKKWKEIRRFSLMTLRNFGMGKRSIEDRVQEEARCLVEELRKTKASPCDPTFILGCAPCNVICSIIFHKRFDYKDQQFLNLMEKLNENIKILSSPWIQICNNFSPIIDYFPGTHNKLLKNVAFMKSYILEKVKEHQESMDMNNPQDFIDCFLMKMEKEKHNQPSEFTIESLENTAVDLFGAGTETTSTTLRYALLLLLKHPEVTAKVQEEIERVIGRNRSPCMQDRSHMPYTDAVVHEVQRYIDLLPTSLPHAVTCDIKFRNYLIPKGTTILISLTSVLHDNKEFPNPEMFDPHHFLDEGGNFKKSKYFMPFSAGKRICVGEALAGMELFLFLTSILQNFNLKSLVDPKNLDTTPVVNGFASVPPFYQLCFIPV", "assay": "Cytochrome P450 Family 2 Subfamily C Member 9 (CYP2C9) small molecule antagonists: luciferase reporter qHTS assay (AID 1671198); note: nearly all actives have a fitted effect of over 50% in size; note: potency is the fitted concentration of half-maximal effect", "in_short": "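Enzyme-substrate mix preincubated with compound 10 min at room temperature; reaction started with NADPH regeneration solution, 1 h 37C. Luminescent luciferin product read after 20 min detection reagent.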"}, "[4]": {"target": "Cytochrome P450 1A2 (Homo sapiens) (UniProt P05177)", "sequence (P05177 whole entry, looked up)": "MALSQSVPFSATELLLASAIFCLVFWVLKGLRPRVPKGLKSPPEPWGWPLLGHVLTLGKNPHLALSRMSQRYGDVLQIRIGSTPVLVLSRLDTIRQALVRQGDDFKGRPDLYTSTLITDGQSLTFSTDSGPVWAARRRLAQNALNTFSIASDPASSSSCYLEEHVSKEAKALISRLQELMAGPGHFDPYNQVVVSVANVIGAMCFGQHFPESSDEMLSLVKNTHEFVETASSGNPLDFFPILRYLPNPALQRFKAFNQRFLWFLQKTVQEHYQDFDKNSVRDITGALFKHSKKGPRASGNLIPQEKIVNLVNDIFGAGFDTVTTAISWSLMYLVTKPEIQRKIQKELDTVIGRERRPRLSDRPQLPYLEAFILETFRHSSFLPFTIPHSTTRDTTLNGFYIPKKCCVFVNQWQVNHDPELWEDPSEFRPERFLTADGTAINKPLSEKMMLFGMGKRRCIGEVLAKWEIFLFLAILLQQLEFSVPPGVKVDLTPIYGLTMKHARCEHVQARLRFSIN", "assay": "Cytochrome P450 Family 1 Subfamily A Member 2 (CYP1A2) small molecule antagonists: luciferase reporter qHTS assay (AID 1671199); note: series mostly up to about 120 µM; nearly all actives have a fitted effect of over 50% in size", "in_short": "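P450-Glo CYP1A2 enzyme–proluciferin substrate mix with compound 10 min at room temperature, then NADPH regeneration 1 h at room temperature. Luciferin detection reagent added, luminescence read after 20 min; furafylline positive control.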"}, "[5]": {"target": "Voltage-gated inwardly rectifying potassium channel KCNH2 (Homo sapiens) (UniProt Q12809)", "sequence (Q12809 whole entry, looked up)": "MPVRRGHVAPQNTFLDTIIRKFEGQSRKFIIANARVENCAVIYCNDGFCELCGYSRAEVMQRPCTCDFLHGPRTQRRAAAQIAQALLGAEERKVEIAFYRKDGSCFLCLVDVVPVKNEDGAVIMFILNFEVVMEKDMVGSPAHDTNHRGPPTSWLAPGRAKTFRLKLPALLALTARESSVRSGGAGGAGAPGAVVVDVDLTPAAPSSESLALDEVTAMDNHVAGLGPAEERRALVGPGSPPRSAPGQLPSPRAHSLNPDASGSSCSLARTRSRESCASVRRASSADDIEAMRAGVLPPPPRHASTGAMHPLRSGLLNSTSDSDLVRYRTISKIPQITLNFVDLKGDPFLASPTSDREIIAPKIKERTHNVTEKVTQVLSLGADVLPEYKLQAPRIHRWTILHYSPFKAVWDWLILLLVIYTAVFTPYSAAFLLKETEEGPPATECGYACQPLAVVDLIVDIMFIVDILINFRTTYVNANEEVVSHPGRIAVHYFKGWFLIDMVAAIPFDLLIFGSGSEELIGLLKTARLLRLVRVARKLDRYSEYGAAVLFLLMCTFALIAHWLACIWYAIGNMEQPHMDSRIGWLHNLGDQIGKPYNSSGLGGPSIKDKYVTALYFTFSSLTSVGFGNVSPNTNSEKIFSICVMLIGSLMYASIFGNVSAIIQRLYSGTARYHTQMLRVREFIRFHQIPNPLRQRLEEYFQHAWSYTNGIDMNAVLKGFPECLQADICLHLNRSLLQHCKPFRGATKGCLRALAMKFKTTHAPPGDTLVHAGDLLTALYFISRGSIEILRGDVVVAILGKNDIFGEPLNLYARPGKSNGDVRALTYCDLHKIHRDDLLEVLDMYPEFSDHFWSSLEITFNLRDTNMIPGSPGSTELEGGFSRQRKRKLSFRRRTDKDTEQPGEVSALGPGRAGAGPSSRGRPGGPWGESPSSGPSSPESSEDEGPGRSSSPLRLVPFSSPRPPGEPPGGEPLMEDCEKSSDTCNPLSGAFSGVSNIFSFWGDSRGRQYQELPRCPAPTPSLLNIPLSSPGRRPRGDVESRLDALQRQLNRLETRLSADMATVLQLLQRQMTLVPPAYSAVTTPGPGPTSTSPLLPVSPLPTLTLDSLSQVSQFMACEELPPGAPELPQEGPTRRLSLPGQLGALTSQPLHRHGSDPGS", "assay": "Human Ether-a-go-go-Related Gene (hERG) channel small molecule antagonists: fluorescence cell-based qHTS assay (AID 1671200); note: nearly all actives have a fitted effect of over 50% in size; note: potency is the fitted concentration of half-maximal effect", "in_short": "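Fluorescence at 540 nm emission (480 nm excitation) was recorded kinetically for 2 min at 1-second intervals once the thallium-containing stimulus reached cells previously loaded with FluxOR II dye.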"}, "[6]": {"target": "Cytochrome P450 3A4 (Homo sapiens) (UniProt P08684)", "sequence (P08684 whole entry, looked up)": "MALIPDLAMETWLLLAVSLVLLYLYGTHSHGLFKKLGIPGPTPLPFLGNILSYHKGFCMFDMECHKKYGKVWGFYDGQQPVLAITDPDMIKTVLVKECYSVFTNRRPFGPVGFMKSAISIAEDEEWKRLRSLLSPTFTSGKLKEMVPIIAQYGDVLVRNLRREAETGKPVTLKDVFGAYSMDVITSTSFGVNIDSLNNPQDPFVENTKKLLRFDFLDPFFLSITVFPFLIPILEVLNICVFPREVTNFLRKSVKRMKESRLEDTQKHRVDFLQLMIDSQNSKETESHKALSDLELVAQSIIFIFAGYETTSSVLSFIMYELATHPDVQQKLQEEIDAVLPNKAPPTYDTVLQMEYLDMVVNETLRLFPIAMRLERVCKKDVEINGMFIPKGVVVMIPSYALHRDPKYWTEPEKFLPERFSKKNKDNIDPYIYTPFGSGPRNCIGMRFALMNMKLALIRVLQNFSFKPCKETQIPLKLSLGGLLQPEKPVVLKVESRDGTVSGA", "assay": "Cytochrome P450 Family 3 Subfamily A Member 4 (CYP3A4) small molecule antagonists: luciferase reporter qHTS assay (AID 1671201); note: nearly all actives have a fitted effect of over 50% in size; note: potency is the fitted concentration of half-maximal effect", "in_short": "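qHTS, 1536-well. CYP3A4 + proluciferin substrate, cpd 10 min RT → NADPH regen 1 h RT → detection reagent 20 min → luminescence (RLU). Ketoconazole positive control.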"}},
  "note": "Records with an inconclusive call do not appear. A call without a number means that no potency is given here. Activity calls are given as the source filed them. Calls come from the whole dose curve; as a rule, active = well fitted curve in the direction sought with a large enough effect in the repeat runs; inconclusive = weak or mixed curves; inactive = no such curve, though single readings can be large; an effect the other way counts as inactive or inconclusive.",
  "data": [
    {"compound": "CCCCCCCC/C=C\\CCCCCCCCCCCC(=O)O", "values": [
      {"measurement": "Potency", "setting": "[1]", "result": "inactive"},
      {"measurement": "Potency", "setting": "[2]", "result": "inactive"},
      {"measurement": "Potency", "setting": "[3]", "result": "inactive"},
      {"measurement": "Potency", "setting": "[4]", "result": "inactive"},
      {"measurement": "Potency", "setting": "[5]", "result": "inactive"},
      {"measurement": "Potency", "setting": "[6]", "result": "inactive"}
    ]},
    {"compound": "CCC(=O)OC", "values": [
      {"measurement": "Potency", "setting": "[1]", "result": "inactive"},
      {"measurement": "Potency", "setting": "[2]", "result": "inactive"},
      {"measurement": "Potency", "setting": "[3]", "result": "inactive"},
      {"measurement": "Potency", "setting": "[5]", "result": "inactive"},
      {"measurement": "Potency", "setting": "[6]", "result": "inactive"}
    ]},
    {"compound": "CCC(C)COC(=O)CC(C)C", "note": "(stereo not drawn)", "values": [
      {"measurement": "Potency", "setting": "[1]", "result": "inactive"},
      {"measurement": "Potency", "setting": "[2]", "result": "inactive"},
      {"measurement": "Potency", "setting": "[3]", "result": "71 µM (active)"},
      {"measurement": "Potency", "setting": "[5]", "result": "inactive"},
      {"measurement": "Potency", "setting": "[6]", "result": "inactive"}
    ]},
    {"compound": "C=CC(C)(CCC=C(C)C)OC(=O)CC(C)C", "note": "(stereo not drawn)", "values": [
      {"measurement": "Potency", "setting": "[1]", "result": "inactive"},
      {"measurement": "Potency", "setting": "[2]", "result": "35.6 µM (active)"},
      {"measurement": "Potency", "setting": "[3]", "result": "35.6 µM (active)"},
      {"measurement": "Potency", "setting": "[5]", "result": "inactive"},
      {"measurement": "Potency", "setting": "[6]", "result": "35.6 µM (active)"}
    ]},
    {"compound": "O=C(O)c1ccc(OCCCOc2ccc(C(=O)O)cc2)cc1", "values": [
      {"measurement": "Potency", "setting": "[1]", "result": "8.71 µM (active)"},
      {"measurement": "Potency", "setting": "[2]", "result": "inactive"},
      {"measurement": "Potency", "setting": "[3]", "result": "inactive"},
      {"measurement": "Potency", "setting": "[4]", "result": "inactive"},
      {"measurement": "Potency", "setting": "[5]", "result": "inactive"},
      {"measurement": "Potency", "setting": "[6]", "result": "inactive"}
    ]},
    {"compound": "C=C(C)CCCC(C)CCO", "note": "(stereo not drawn)", "values": [
      {"measurement": "Potency", "setting": "[1]", "result": "inactive"},
      {"measurement": "Potency", "setting": "[2]", "result": "39.9 µM (active)"},
      {"measurement": "Potency", "setting": "[3]", "result": "39.9 µM (active)"},
      {"measurement": "Potency", "setting": "[5]", "result": "inactive"},
      {"measurement": "Potency", "setting": "[6]", "result": "28.3 µM (active)"}
    ]},
    {"compound": "OCCOCC#CCOCCO", "values": [
      {"measurement": "Potency", "setting": "[1]", "result": "inactive"},
      {"measurement": "Potency", "setting": "[2]", "result": "inactive"},
      {"measurement": "Potency", "setting": "[3]", "result": "inactive"},
      {"measurement": "Potency", "setting": "[4]", "result": "inactive"},
      {"measurement": "Potency", "setting": "[5]", "result": "inactive"},
      {"measurement": "Potency", "setting": "[6]", "result": "inactive"}
    ]},
    {"compound": "CN1CCCN=C1COC(=O)C(O)(c1ccccc1)C1CCCCC1", "note": "(stereo not drawn)", "values": [
      {"measurement": "Potency", "setting": "[1]", "result": "0.617 µM (active)"},
      {"measurement": "Potency", "setting": "[2]", "result": "inactive"},
      {"measurement": "Potency", "setting": "[3]", "result": "inactive"},
      {"measurement": "Potency", "setting": "[5]", "result": "4.77 µM (active)"}
    ]},
    {"compound": "CCCCC(CC)COP(=O)(O)O", "note": "(stereo not drawn)", "values": [
      {"measurement": "Potency", "setting": "[1]", "result": "inactive"},
      {"measurement": "Potency", "setting": "[2]", "result": "40.6 µM (active)"},
      {"measurement": "Potency", "setting": "[3]", "result": "40.6 µM (active)"},
      {"measurement": "Potency", "setting": "[5]", "result": "inactive"},
      {"measurement": "Potency", "setting": "[6]", "result": "inactive"}
    ]},
    {"compound": "CC1(CN2CCC(n3c(=O)[nH]c4ccccc43)CC2)OCc2ccccc2-n2cccc21", "note": "(stereo not drawn)", "values": [
      {"measurement": "Potency", "setting": "[1]", "result": "2.45 µM (active)"},
      {"measurement": "Potency", "setting": "[2]", "result": "21.9 µM (active)"},
      {"measurement": "Potency", "setting": "[3]", "result": "13.8 µM (active)"},
      {"measurement": "Potency", "setting": "[5]", "result": "8.49 µM (active)"}
    ]},
    {"compound": "O=C1c2ccccc2C(=O)N1CCc1noc(-c2ccc(CN3CCCCCC3)s2)n1", "values": [
      {"measurement": "Potency", "setting": "[1]", "result": "8.19 µM (active)"},
      {"measurement": "Potency", "setting": "[2]", "result": "8.19 µM (active)"},
      {"measurement": "Potency", "setting": "[3]", "result": "20.6 µM (active)"},
      {"measurement": "Potency", "setting": "[5]", "result": "20.1 µM (active)"},
      {"measurement": "Potency", "setting": "[6]", "result": "0.231 µM (active)"}
    ]},
    {"compound": "CCOC(=O)c1ccc(OCCN2C[C@H](O)[C@@H](O)[C@H](O)[C@H]2CO)cc1", "values": [
      {"measurement": "Potency", "setting": "[1]", "result": "inactive"},
      {"measurement": "Potency", "setting": "[2]", "result": "inactive"},
      {"measurement": "Potency", "setting": "[3]", "result": "inactive"},
      {"measurement": "Potency", "setting": "[5]", "result": "inactive"},
      {"measurement": "Potency", "setting": "[6]", "result": "inactive"}
    ]},
    {"compound": "CC(C)C[C@H](NC(=O)[C@H](CCc1ccccc1)NC(=O)CN1CCOCC1)C(=O)N[C@@H](Cc1ccccc1)C(=O)N[C@@H](CC(C)C)C(=O)[C@@]1(C)CO1", "values": [
      {"measurement": "Potency", "setting": "[1]", "result": "inactive"},
      {"measurement": "Potency", "setting": "[2]", "result": "inactive"},
      {"measurement": "Potency", "setting": "[5]", "result": "inactive"}
    ]},
    {"compound": "CCCCN(CCN(CCCC)C(=O)N1CCOCC1)C(=O)N1CCOCC1", "values": [
      {"measurement": "Potency", "setting": "[1]", "result": "inactive"},
      {"measurement": "Potency", "setting": "[3]", "result": "inactive"},
      {"measurement": "Potency", "setting": "[4]", "result": "inactive"},
      {"measurement": "Potency", "setting": "[5]", "result": "inactive"}
    ]},
    {"compound": "CCC(C)COC(C)=O", "note": "(stereo not drawn)", "values": [
      {"measurement": "Potency", "setting": "[1]", "result": "inactive"},
      {"measurement": "Potency", "setting": "[3]", "result": "inactive"},
      {"measurement": "Potency", "setting": "[4]", "result": "inactive"},
      {"measurement": "Potency", "setting": "[5]", "result": "inactive"},
      {"measurement": "Potency", "setting": "[6]", "result": "inactive"}
    ]}
  ]
}
